Consider two sequences from article PMC7862700, “An all-to-all approach to the identification of sequence-specific readers for epigenetic DNA modifications on cytosine”.

Holding throughout (experiment): DAPPL (digital affinity profiling via proximity ligation, sequencing); 10 mM Tris-HCl pH 7.5, 50 mM NaCl, 1 mM DTT, 4% glycerol, room temperature, 30 min; GST-TFs on glutathione beads, 16-mer random dsDNA library, 0.1% formaldehyde crosslink after washing; high values mean tight binding
What all share (settings): protein: recombinant; tags: N-terminal GST; dsDNA, one strand shown

One experiment concerns the target T1, FLI1 (Homo sapiens, UniProt Q01543 1-452).
T1 sequence: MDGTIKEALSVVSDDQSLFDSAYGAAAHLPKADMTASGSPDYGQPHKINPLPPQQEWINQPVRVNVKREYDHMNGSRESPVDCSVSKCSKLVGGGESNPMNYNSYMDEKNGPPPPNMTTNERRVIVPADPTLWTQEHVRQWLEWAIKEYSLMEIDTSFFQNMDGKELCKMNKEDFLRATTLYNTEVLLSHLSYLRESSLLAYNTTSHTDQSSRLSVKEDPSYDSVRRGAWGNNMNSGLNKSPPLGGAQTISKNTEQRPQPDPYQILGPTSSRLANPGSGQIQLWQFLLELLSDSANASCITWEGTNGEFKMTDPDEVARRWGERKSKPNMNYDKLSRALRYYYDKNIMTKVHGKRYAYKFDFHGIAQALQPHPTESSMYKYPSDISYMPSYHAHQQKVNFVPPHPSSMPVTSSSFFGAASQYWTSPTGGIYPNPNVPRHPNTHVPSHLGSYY
In outline: (§1)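 GST fusions of human transcription factors were expressed in yeast and captured with glutathione beads. Once given DNA barcodes and pooled alongside a tag-only sample, they were incubated for 30 min at room temperature with 200 nmole of a random double-stranded 16-mer DNA library in Tris/NaCl/DTT/glycerol buffer, then washed, crosslinked (0.1% formaldehyde), proximity-ligated, PCR-amplified and sequenced on an Illumina NextSeq500. The binding signal of each hexamer is its read frequency for a factor divided by its frequency for the tag-only sample.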

A further experiment concerns the target T2, ELK1 (Homo sapiens, UniProt P19419 1-428).
T2 sequence: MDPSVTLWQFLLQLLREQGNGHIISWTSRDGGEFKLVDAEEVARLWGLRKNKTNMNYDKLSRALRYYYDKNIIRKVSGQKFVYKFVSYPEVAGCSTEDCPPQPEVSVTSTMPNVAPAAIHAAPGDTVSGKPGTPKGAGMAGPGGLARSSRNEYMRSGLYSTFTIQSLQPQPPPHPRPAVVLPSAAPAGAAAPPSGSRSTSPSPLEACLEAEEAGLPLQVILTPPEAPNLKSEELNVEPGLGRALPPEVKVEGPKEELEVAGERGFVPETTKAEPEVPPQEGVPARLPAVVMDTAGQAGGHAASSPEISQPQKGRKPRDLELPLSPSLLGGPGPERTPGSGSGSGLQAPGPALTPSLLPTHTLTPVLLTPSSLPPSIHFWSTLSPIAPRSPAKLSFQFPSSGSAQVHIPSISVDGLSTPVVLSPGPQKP
In outline: as §1

The next experiment addresses T3, GABPA (Homo sapiens, UniProt Q06546 1-454).
T3 sequence: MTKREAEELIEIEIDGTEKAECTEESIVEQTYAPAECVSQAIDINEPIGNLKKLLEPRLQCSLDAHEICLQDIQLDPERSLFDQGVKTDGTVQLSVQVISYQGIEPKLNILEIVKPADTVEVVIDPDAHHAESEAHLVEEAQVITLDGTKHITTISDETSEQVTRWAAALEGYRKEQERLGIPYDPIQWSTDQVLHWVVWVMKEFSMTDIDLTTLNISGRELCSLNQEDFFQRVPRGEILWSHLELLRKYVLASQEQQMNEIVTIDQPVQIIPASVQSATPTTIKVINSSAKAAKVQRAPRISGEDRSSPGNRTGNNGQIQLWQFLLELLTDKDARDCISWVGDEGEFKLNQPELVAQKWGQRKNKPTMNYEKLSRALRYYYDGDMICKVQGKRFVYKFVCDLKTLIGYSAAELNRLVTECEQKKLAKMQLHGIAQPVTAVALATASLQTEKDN
In outline:
as §1

The next experiment concerns the target T4, ERG (Homo sapiens, UniProt P11308 1-479).
T4 sequence: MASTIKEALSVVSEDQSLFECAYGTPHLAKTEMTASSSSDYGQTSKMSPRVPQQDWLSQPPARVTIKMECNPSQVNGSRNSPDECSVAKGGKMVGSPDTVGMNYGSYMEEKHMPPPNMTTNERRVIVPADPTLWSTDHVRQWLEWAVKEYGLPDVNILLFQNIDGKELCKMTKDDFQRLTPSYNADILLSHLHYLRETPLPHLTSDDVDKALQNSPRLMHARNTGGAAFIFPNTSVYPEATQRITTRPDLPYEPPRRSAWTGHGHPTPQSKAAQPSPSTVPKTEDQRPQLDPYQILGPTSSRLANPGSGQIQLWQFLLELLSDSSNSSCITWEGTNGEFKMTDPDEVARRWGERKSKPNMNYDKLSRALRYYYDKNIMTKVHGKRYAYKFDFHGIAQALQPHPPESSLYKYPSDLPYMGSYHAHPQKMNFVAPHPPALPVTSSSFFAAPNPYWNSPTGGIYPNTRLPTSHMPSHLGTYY
In outline:
as §1

The next experiment deals with ELF1 (Homo sapiens, UniProt P32519 1-619). In outline: as §1
ELF1, sequence (P32519 whole entry): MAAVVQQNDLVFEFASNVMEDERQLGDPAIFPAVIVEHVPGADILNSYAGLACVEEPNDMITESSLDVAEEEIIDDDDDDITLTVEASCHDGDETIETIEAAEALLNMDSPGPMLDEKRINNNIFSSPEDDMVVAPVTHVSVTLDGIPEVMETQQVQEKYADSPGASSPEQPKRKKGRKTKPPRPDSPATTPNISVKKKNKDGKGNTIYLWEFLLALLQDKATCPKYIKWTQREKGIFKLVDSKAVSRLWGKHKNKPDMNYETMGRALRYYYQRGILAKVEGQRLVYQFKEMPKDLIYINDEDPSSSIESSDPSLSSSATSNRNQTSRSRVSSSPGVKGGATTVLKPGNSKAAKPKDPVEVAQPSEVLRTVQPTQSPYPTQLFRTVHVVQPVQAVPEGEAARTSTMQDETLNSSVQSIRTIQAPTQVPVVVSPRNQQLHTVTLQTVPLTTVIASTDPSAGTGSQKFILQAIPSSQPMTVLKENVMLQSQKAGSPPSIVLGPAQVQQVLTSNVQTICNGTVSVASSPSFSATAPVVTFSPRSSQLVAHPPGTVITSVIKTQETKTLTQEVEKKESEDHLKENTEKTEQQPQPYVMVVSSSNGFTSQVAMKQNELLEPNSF
The target of another experiment is T5, EHF (Homo sapiens, UniProt Q9NZC4 1-300).
T5 sequence: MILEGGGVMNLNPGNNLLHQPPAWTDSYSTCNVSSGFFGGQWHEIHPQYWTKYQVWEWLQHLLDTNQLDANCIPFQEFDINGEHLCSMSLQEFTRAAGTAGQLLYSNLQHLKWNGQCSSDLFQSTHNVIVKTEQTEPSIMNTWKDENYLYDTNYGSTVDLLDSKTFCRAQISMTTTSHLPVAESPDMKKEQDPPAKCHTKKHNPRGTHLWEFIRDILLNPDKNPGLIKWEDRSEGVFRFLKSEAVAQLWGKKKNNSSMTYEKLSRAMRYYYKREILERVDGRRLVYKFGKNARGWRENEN
In outline: as §1

A further experiment addresses SPI1 (Homo sapiens, UniProt P17947 1-270). In outline: as §1
The target in a further experiment is SPIB (Homo sapiens, UniProt Q01892 1-262). In outline: as §1
SPIB, sequence (Q01892 whole entry): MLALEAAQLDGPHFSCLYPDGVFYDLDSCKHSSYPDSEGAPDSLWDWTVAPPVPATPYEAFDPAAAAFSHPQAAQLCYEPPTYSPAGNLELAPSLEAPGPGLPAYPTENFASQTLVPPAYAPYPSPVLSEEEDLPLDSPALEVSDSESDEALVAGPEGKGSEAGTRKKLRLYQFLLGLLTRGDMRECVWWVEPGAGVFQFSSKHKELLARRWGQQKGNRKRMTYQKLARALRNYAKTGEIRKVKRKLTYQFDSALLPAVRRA
A further experiment concerns the target T6, ELK3 (Homo sapiens, UniProt P41970 1-407).
T6 sequence: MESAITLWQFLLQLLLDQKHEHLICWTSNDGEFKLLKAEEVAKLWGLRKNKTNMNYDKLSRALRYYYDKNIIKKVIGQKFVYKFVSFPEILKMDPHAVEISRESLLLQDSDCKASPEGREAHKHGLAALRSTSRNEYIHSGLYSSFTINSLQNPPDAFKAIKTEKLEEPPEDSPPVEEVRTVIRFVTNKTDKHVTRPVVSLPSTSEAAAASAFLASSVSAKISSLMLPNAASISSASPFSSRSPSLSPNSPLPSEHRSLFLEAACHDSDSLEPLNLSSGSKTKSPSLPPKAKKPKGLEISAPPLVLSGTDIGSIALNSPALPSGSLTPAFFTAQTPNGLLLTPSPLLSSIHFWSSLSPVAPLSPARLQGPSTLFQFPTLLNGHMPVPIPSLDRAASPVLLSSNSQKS
In outline: as §1

The next experiment deals with T7, FEV (Homo sapiens, UniProt Q99581 1-238).
T7 sequence: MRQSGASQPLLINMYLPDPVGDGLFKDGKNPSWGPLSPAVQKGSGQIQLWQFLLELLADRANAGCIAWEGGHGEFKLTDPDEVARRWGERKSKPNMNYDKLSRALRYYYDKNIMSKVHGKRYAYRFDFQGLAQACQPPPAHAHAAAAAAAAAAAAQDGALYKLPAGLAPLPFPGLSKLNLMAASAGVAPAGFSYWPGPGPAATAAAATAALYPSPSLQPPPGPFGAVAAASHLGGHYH
The method in brief: as §1

A further experiment concerns the target ETV5 (Homo sapiens, UniProt P41161 1-510). The method in brief: as §1
In another experiment the target is T8, SPIC (Homo sapiens, UniProt Q8N5J4 1-248).
T8 sequence: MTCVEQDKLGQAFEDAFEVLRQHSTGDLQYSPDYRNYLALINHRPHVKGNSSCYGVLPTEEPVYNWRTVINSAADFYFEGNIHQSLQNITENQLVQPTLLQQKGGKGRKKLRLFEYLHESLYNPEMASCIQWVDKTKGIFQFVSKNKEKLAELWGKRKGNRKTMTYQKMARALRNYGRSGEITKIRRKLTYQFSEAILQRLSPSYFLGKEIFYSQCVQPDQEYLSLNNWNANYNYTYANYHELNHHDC
The method in brief:
as §1

The target of a further experiment is ELF4 (Homo sapiens, UniProt Q99607 1-663). The method in brief: as §1
ELF4, sequence (Q99607 whole entry): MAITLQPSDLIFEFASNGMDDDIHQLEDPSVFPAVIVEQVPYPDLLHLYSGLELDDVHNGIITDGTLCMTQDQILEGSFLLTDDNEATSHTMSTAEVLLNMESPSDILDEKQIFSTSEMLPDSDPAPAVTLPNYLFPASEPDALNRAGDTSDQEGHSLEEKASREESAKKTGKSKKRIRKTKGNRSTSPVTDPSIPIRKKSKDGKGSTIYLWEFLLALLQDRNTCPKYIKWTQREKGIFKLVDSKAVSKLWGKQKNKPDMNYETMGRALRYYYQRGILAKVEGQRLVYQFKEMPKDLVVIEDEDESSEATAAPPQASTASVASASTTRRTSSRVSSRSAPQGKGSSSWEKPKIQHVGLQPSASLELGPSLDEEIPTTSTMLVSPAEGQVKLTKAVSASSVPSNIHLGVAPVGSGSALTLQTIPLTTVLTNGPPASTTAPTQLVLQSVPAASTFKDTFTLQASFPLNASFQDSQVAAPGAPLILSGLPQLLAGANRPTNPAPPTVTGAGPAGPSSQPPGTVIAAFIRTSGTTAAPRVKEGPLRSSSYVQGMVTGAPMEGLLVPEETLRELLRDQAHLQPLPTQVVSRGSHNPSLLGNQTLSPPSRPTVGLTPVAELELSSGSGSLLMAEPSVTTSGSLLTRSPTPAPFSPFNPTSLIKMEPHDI
Another experiment concerns the target T9, ELK4 (Homo sapiens, UniProt P28324-2 1-405).
T9 sequence: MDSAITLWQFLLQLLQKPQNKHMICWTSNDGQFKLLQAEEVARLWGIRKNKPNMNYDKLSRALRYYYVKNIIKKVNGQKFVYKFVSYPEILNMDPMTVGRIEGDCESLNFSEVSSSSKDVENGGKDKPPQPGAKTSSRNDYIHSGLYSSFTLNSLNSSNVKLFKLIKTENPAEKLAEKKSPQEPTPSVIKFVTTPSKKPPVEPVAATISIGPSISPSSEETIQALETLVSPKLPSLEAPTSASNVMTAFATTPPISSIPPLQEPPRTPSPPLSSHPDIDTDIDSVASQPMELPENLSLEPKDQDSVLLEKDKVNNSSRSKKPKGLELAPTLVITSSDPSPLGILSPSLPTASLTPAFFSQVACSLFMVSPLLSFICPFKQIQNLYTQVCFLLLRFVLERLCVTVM
The method in brief:
as §1

Another experiment addresses T10, ETV2 (Homo sapiens, UniProt O00321 1-342).
T10 sequence: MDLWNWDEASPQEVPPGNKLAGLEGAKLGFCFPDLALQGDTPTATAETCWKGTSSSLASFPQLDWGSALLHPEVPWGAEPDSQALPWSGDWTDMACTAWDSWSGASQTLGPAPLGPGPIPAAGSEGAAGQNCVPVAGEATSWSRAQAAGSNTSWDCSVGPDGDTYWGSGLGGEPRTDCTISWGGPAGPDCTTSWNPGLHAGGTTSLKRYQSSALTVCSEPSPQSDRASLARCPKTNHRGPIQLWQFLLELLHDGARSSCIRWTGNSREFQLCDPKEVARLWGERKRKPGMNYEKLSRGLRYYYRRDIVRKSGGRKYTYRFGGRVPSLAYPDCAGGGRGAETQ
In outline: as §1

Another experiment deals with T11, ELF3 (Homo sapiens, UniProt P78545 1-371).
T11 sequence: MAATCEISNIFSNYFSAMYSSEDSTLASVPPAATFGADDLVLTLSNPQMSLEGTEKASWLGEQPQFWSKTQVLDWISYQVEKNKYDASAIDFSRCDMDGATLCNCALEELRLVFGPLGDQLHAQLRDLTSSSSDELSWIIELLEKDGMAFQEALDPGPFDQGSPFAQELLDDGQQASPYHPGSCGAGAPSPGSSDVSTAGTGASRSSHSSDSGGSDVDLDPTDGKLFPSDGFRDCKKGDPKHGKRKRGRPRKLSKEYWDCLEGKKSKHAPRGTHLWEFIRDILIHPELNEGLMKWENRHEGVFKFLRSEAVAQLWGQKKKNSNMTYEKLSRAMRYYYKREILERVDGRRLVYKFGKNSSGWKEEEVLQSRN
The method in brief:
as §1

Another experiment has as its target ETV1 (Homo sapiens, UniProt P50549 1-477). In outline: as §1

ETV1, sequence (P50549 whole entry): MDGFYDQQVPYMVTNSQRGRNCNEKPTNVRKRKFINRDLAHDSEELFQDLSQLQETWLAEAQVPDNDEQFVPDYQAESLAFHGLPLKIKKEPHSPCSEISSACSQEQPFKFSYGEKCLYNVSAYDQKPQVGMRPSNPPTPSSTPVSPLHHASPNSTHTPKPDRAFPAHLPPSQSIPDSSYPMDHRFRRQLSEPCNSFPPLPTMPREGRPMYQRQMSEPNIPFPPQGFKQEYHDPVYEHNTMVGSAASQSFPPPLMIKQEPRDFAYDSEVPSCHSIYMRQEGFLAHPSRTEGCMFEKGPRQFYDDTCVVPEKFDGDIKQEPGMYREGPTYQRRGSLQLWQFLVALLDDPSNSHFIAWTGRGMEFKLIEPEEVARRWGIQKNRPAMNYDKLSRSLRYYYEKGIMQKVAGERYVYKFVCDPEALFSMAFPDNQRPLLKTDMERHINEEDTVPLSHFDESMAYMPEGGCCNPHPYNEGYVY
ETV5, sequence (P41161 whole entry): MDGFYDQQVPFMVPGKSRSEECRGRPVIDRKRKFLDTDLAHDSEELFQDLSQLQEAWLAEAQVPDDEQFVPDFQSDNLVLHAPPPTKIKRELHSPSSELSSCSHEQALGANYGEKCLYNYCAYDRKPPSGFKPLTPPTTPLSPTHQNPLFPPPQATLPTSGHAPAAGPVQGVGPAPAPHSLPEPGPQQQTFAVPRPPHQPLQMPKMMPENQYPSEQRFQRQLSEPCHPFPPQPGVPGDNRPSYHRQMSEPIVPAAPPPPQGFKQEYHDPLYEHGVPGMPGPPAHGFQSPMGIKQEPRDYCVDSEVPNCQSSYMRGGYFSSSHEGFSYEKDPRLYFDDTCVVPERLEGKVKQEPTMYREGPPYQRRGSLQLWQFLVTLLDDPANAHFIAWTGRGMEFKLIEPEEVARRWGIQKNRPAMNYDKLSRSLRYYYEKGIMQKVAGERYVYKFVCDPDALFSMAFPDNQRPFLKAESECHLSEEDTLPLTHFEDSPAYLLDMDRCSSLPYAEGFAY

Consider TGCACG, for which the binding signal in the experiment with FLI1 is 1.12 fold enrichment (6-mer frequency, TF over GST control); with ELK1 it was 1.06 fold enrichment (6-mer frequency, TF over GST control); in the experiment with GABPA, 1.18 fold enrichment (6-mer frequency, TF over GST control); in the experiment with ERG, 1.03 fold enrichment (6-mer frequency, TF over GST control); in the experiment with ELF1 it was 1.16 fold enrichment (6-mer frequency, TF over GST control); in the experiment with EHF it was 1.22 fold enrichment (6-mer frequency, TF over GST control). Moreover, the binding signal was 1.12 fold enrichment (6-mer frequency, TF over GST control) in the experiment with SPI1; 1.23 fold enrichment (6-mer frequency, TF over GST control) with SPIB; 1.15 fold enrichment (6-mer frequency, TF over GST control) with ELK3; 1.15 fold enrichment (6-mer frequency, TF over GST control) in the experiment with FEV; 1.14 fold enrichment (6-mer frequency, TF over GST control) with ETV5; 1.03 fold enrichment (6-mer frequency, TF over GST control) with SPIC. For the same sequence, the binding signal with ELF4 was 1.13 fold enrichment (6-mer frequency, TF over GST control); with ELK4, 1.24 fold enrichment (6-mer frequency, TF over GST control); with ETV2, 1.22 fold enrichment (6-mer frequency, TF over GST control); with ELF3, 1.26 fold enrichment (6-mer frequency, TF over GST control); with ETV1 it was 1.06 fold enrichment (6-mer frequency, TF over GST control).

Turning to CGGTCT, the binding signal with FLI1 was 1.24 fold enrichment (6-mer frequency, TF over GST control); with ELK1, 1.15 fold enrichment (6-mer frequency, TF over GST control); with GABPA it was 1.1 fold enrichment (6-mer frequency, TF over GST control); in the experiment with ERG, 1.18 fold enrichment (6-mer frequency, TF over GST control); with ELF1, 1.15 fold enrichment (6-mer frequency, TF over GST control); with EHF, 1.15 fold enrichment (6-mer frequency, TF over GST control). Further, the binding signal was 1.13 fold enrichment (6-mer frequency, TF over GST control) with SPI1; 1.16 fold enrichment (6-mer frequency, TF over GST control) in the experiment with SPIB; 1.18 fold enrichment (6-mer frequency, TF over GST control) in the experiment with ELK3; 1.3 fold enrichment (6-mer frequency, TF over GST control) with FEV; 1.25 fold enrichment (6-mer frequency, TF over GST control) with ETV5; 1.02 fold enrichment (6-mer frequency, TF over GST control) in the experiment with SPIC. In addition, the binding signal is 1.18 fold enrichment (6-mer frequency, TF over GST control) with ELF4; 1.12 fold enrichment (6-mer frequency, TF over GST control) with ELK4; 1.24 fold enrichment (6-mer frequency, TF over GST control) with ETV2; 1.29 fold enrichment (6-mer frequency, TF over GST control) in the experiment with ELF3; 1.16 fold enrichment (6-mer frequency, TF over GST control) in the experiment with ETV1.
